Screens deposited in PubChem by National Center for Advancing Translational Sciences (NCATS).
The list is not random: actives were taken first. Their share in the collection is about 19%.
Pf growth 48h – P. falciparum growth inhibition at 48 hours (one generation) | P. falciparum luciferase growth in erythrocytes, 48 h | Potency, µM (highest dose often 28.7 µM), for inactives: at the highest dose activity change, negative = inhibition, actives largely listed as inhibitors | 310,000 tested, 5.9% active; note: potency is the fitted concentration of half-maximal effect; % is set by controls: 0 for no effect and ±100 for the full control effect
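Erythrocytes infected with P. falciparum carrying an integrated firefly luciferase reporter (2% hematocrit, 0.1% parasitemia final) were exposed to compounds in RPMI 1640 with 0.5% Albumax at 37 C, 5% CO2. Growth inhibition was scored as reduced luminescence.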
Cycloheximide cs – counter-screen hit for Shiga toxin inhibitors, cycloheximide | AID 2314 | max response, % | cell reporter, cycloheximide protein synthesis inhibition counterscreen | 300,000 tested, 12% active; in the data active = max response mostly above about 13%, no sharp cut-off; inactive = mostly below about 14%; note: read at 38.3 µM for the half of the compounds with a filed dose; 0% is about no effect
Pf growth 96h – P. falciparum growth inhibition at 96 hour, primary screen for plastid delayed-death inhibitors; Potency, µM (series often up to 28.7 µM), inactives show at the top dose activity change, negative = inhibition, usual class: inhibitors; 320,000 tested, 6.9% active; P. falciparum luciferase reporter growth, 96 h; AID 504834; note: potency is the fitted concentration of half-maximal effect; % is set by controls: 0 for no effect and ±100 for the full control effect
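Erythrocytes infected with luciferase-expressing P. falciparum were dispensed at 2% hematocrit and 0.05% parasitemia (final), then incubated with compounds 96 hours at 37 C in 5% CO2. Luminescence after detection reagent addition reported growth.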
Shiga toxin inh – Shiga toxin inhibition; Vero cells, Shiga toxin protein synthesis inhibition reporter; 290,000 tested, 9.2% active; inhibition, % at 38.7 µM; AID 2315; in the data active = inhibition mostly above about 28%, no sharp cut-off; inactive = mostly below about 43%; note: 0% is about no effect
Lassa entry inh – inhibitors of Lassa virus binding or cell entry; Lassa virus pseudotype entry inhibition, cell reporter; Potency, µM (doses to about 37.9 µM), without a hit: top-dose activity change, negative = inhibition, hits mostly inhibitors; 300,000 tested, 1.2% active; calls by dose curve; tested in HEK293 cells; note: potency is the fitted concentration of half-maximal effect; % is set by controls: 0 for no effect and ±100 for the full control effect; nearly all actives have a fitted effect of over 50% in size
Marburg entry inh – Marburg virus entry inhibition; Marburg virus pseudotyped entry inhibition, cell reporter; Potency, µM (highest dose often 37.8 µM), for inactives: at the top dose activity change, negative = inhibition, usual class: inhibitors; 300,000 tested, 1.8% active; AID 540276; calls by dose curve; tested in HEK293 cells; note: potency is the fitted concentration of half-maximal effect; % is set by controls: 0 for no effect and ±100 for the full control effect
The depositor's hits bear a star; ? = inconclusive; / = no result given; [ ] = dose if it differs, or a comment. Unless noted, calls come from the whole dose curve; as a rule, active = well fitted inhibition curve with a large enough effect; inconclusive = small, poorly fitted or top-dose-only effect, or another doubt; inactive = no such curve, though single readings can be large or run the other way.

SMILES	Pf growth 48h	Cycloheximide cs	Pf growth 96h	Shiga toxin inh	Lassa entry inh	Marburg entry inh
COc1ccc(C)cc1NC(=O)CN(C)S(=O)(=O)c1ccc2c(c1)CC(C)N2C(C)=O (centres undefined)	-21.8%	19.0	7.38µM*	0.5	/	/
COc1ccc(N=Cc2c[nH][nH]c2=O)cc1	-0.1%	-1.0	12.5%	-7.7	0.9%	-0.3%
COCc1cc(C)[nH]c(=O)c1C#N	22.0%	-2.5	8.9%	-16.4	12.1%	2.0%
Cc1ccc(S(=O)(=O)c2nnn3c2nc(NC2CCN(Cc4ccccc4)CC2)c2ccccc23)cc1C	2.94µM*	6.7	?	-5.5	/	/
COc1ccc(NC(=O)CSc2ccc3c(c2)OCCO3)cc1OC	2.7%	-0.2	-2.9%	-13.2	-15.4%	1.1%
CC(C)C(C(=O)Nc1ccc(S(N)(=O)=O)cc1)N1C(=O)c2ccccc2C1=O (centres undefined)	8.2%[5.75 µM]	-4.7	-0.5%	-4.8	?	10.0%[46.1 µM]
O=C(NNCNNC(=O)c1ccncc1)c1ccncc1	14.2%	/	36.7%	/	/	/
CCSc1ncc(Cl)c(C(=O)Nc2nc3ccc(OC)cc3s2)n1	/	19.5	/	-11.5	22.7%[46.1 µM]	18.6%[46.1 µM]
CNc1ccccc1C(C)(C)c1cc(-c2cccc([N+](=O)[O-])c2)no1	?	7.0	?	-4.4	?	4.47µM*
N#CC1=C(N)NC(SCc2ccc(Cl)cc2)=C(C#N)C12CCCCC2	-13.1%	-0.7	-1.6%[5.75 µM]	13.0	?	11.2µM*
COc1ccccc1CCCNC(=O)C1CCC(=O)N(CCCN2CCCC2=O)C1 (centres undefined)	1.6%	-2.5	-2.9%	-4.9	23.5%[46.1 µM]	16.0%[46.1 µM]
O=C(Cc1cccs1)Nc1nc2ccccc2s1	2.1%	29.6*	100.2%	110.9*	?	-0.4%
COCC(=O)Nc1nc2ccc(S(C)(=O)=O)cc2s1	0.0%	39.6*	49.0%	107.5*	19.2%	16.8%
CC1=C(C)CC(C(=O)NCc2ccccn2)C(C(=O)O)C1 (centres undefined)	16.5%	-1.4	-9.6%	1.1	1.7%[46.1 µM]	19.5%[46.1 µM]
COc1ccc(N=CC2=C(O)c3ccccc3C2=O)cc1	213.9%	23.7*	/	107.3*	?	?
COC(=O)c1sccc1NC(=O)Nc1ccc(C)cc1	190.4%	45.5*	2.0%	86.5*	?	-0.3%[46.1 µM]
O=C(c1ccsc1)N1CCCC(Nc2ccc(F)c(F)c2)C1 (centres undefined)	14.0%	-3.0	?	-5.1	/	/
NC(=O)CCn1c(C(=O)c2cc(Cl)c(N)c(Cl)c2)c2ccccc2[n+]1[O-]	?	-1.2	10.4µM*	2.5	/	/
OCc1ccc(O)c2ncccc12	9.28µM*	-2.1	?	-3.0	?	?
CCN(CC)S(=O)(=O)c1ccc2c(c1)nc(SC(C)C(=O)NCC1CCCO1)n2CC (centres undefined)	?	3.9	?	-5.9	?	3.1%
O=C1NC(=O)/C(=C\c2ccsc2)N1	15.4%	-7.0	?	32.7	12.1%	12.6%[46.1 µM]
NCC1OC(n2cnc3c(N)ncnc32)CC1O (centres undefined)	/	/	/	/	0.7%	13.7%
CCOC(=O)c1cnc(-c2ccccc2O)nc1Cl	33.2%	36.3*	-0.3%	69.8*	-5.0%	?
CCc1ccc(-c2cc(C)no2)cc1S(=O)(=O)NCCc1ccc(OC)c(OC)c1	0.0%	1.4	11.7µM*	-0.6	/	/
CC(=O)c1ccc(N/N=C(/C(N)=O)C2=NC(C)(C)Cc3ccccc32)cc1	?	-1.9	5.0%	-13.2	2.91µM*	3.26µM*
SMILES	Pf growth 48h	Cycloheximide cs	Pf growth 96h	Shiga toxin inh	Lassa entry inh	Marburg entry inh
CCOC(=O)CNc1nc(-c2ccncc2)nc2ccccc12	?	-2.0	-6.0%	-8.0	24.2%	11.2µM*
Cc1cccc(/C(N)=N/OC(=O)N2c3ccccc3Sc3ccccc32)c1	?	6.0	6.57µM*	6.0	-25.4%	-23.7%[46.1 µM]
CCCCNc1nnc(SCC(=O)c2c[nH]c3ccccc23)s1	10.4µM*	-5.1	8.28µM*	-2.1	?	?
O=C(/C=C/c1ccccc1)NCc1ccco1	51.3%	30.2*	-11.8%	69.3*	?	?
CCn1c(=O)n(CC)c2cc(N3CCCC3)c(NC(=O)c3cccc(C)c3)cc21	0.0%	6.0	?	-4.4	?	?
COc1cc(-c2cc(C(=O)Nc3c(Cl)cc(Cl)cc3Cl)c3ccccc3n2)cc(OC)c1OC	13.1µM*	-2.7	?	-3.0	?	?
